Measurements: PubChem BioAssay (Tox21)
Activity calls are given as the source filed them. Unless noted, the call rests on the fitted dose curve; in most records, active means well fitted curve in the direction sought with a large enough effect in the repeat runs; inconclusive means weak or mixed curves; inactive means flat fitted curve, though single readings scatter.

Experiments:
[1] = qHTS assay to test for compound auto fluorescence at 535 nm (green) in HEK293 cells (AID 720680)
[2] = qHTS assay to test for compound auto fluorescence at 460 nm (blue) in HEK293 cell free culture (AID 720681)
Outline: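 Test compounds were pinned into cell-free culture medium (DMEM with 10% FBS) and fluorescence was read directly at Ex/Em 405/460 nm. Signals were expressed as fluorescence equivalents of triamterene, with DMSO vehicle as control.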

[3] = qHTS assay to test for compound auto fluorescence at 535 nm (green) in HEK293 cell free culture (AID 720682)
Outline: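 Intrinsic compound fluorescence is measured in culture medium containing 10% FBS, with excitation at 485 nm and detection at 535 nm, referenced to fluorescein.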

[4] = qHTS assay to test for compound auto fluorescence at 590 nm (red) in HEK293 cell free culture (AID 720683)
Outline: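 Tox21 10K library compounds were pinned into cell-free DMEM with 10% FBS and fluorescence was read at excitation 540 nm. Activity is expressed as Rose Bengal sodium equivalency.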

[5] = qHTS assay to test for compound auto fluorescence at 590 nm (red) in HepG2 cell free culture (AID 720684)
Outline: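 Readout: intrinsic compound fluorescence at 590 nm emission after 540 nm excitation, scaled to Rose Bengal sodium. Matrix was cell-free MEM with 10% FBS; DMSO vehicle wells served as control.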

[6] = qHTS assay to test for compound auto fluorescence at 460 nm (blue) in HepG2 cell free culture (AID 720685)
Outline: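 Cell-free plates of MEM plus 10% FBS received 23 nL compound or DMSO vehicle; blue-channel (405/460 nm) intensity scored against triamterene as reference fluorophore.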

[7] = qHTS assay to test for compound auto fluorescence at 535 nm (green) in HepG2 cell free culture (AID 720686)
[8] = qHTS assay to test for compound auto fluorescence at 460 nm (blue) in HepG2 cells (AID 720687)
Outline: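 Cells (2,000/well in MEM with 10% FBS) attached overnight at 37 C, then were exposed to compound or DMSO for 1 hr at 37 C, 5% CO2. Fluorescence read at Ex/Em 405/460 nm, expressed as triamterene-equivalent signal.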

[9] = target: Glucocorticoid receptor (Homo sapiens) (UniProt P04150); assay: qHTS assay to identify small molecule agonists of the glucocorticoid receptor (GR) signaling pathway (AID 720691; active means well fitted activation curve with a large enough effect in the signal ratio in the repeat runs, not every such curve was filed as active; inconclusive means weak or mixed curves, or effect the other way; inactive means no such curve, though single readings can be large or run the other way; the % refers to the signal ratio; further: potency means the concentration at half of the fitted maximal effect); conditions: GR-bla HeLa, beta-lactamase reporter ratio, 18 h; activation: at 62.4 µM (top of the series) unless noted
Outline: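 HeLa GR-bla reporter line; cells pre-incubated 4 h, compound in DMSO 18 h at 37 C; LiveBLAzer B/G FRET substrate 2 h RT; fluorescence intensity read-out.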

[10] = target: Glucocorticoid receptor (Homo sapiens) (UniProt P04150); assay: qHTS assay to identify small molecule antagonists of the glucocorticoid receptor (GR) signaling pathway (AID 720692; active means well fitted inhibition curve with a large enough effect in the signal ratio in the repeat runs, not every such curve was filed as active; inconclusive means weak or mixed curves, or effect the other way; inactive means no such curve, though single readings can be large or run the other way; the % refers to the signal ratio; further: potency means the concentration at half of the fitted maximal effect)
Outline: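 Read-out: beta-lactamase FRET substrate fluorescence, 2 h at room temperature, in HeLa cells stably carrying a GRE-driven bla reporter. Compounds were co-incubated with 5 nM dexamethasone agonist (final) for 18 h at 37 C.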
On the % scale 0 is the no-effect control and ±100 the full control effect.

Sequence of Glucocorticoid receptor (Homo sapiens) (P04150 whole entry, looked up): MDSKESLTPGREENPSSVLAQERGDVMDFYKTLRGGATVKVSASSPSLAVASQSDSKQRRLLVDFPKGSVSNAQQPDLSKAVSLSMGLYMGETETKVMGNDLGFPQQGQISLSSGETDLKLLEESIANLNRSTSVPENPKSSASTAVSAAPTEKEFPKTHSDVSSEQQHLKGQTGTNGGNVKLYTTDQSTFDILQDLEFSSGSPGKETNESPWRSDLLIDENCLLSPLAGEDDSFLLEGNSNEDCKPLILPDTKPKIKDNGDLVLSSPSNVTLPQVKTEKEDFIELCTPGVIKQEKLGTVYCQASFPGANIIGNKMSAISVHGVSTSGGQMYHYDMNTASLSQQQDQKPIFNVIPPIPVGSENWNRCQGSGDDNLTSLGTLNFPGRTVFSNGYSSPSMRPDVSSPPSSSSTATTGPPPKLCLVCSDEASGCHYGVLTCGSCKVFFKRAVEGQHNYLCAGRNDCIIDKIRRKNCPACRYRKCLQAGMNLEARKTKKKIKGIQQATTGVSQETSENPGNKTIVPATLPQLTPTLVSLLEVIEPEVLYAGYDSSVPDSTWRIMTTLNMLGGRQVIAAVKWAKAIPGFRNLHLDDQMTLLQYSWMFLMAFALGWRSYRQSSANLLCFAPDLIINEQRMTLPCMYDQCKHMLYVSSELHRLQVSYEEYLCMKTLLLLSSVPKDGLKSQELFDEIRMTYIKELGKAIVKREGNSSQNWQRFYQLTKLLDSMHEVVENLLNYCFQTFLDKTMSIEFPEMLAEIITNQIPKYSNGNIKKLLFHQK

CC(CSC(=O)c1ccccc1)C(=O)N1C[C@@H](Sc2ccccc2)C[C@H]1C(=O)O (some centres not stated)
inactive: outcome [1] | outcome [2] | outcome [3] | Potency [4] | Potency [5] | outcome [6] | Potency [7] | outcome [8] | Potency [9] | Potency [10]

O=C(Nc1ccc(S(=O)(=O)N2CCOCC2)cc1)c1cc(Cl)ccc1NS(=O)(=O)c1ccc(Cl)s1
inactive: outcome [1] | outcome [2] | outcome [3] | Potency [4] | Potency [5] | outcome [6] | Potency [7] | outcome [8] | Potency [9]
active: Potency [10] 26.8 µM

CCn1cc(C(=O)O)c(=O)c2cnc(N3CCNCC3)nc21
inactive: fluorescence, % of fluorescein [1] 0.0376% [at 18.6 µM] | fluorescence, % of fluorescent control [2] 6.27% [at 18.6 µM] | activity change [3] 0.0637% [at 18.6 µM] | fluorescence, % of fluorescent control [4] -0.371% [at 18.6 µM] | fluorescence, % of fluorescent control [6] 0.0041% [at 18.6 µM] | fluorescence, % of fluorescein control [7] 0.152% [at 18.6 µM] | fluorescence, % of fluorescent control [8] -0.128% [at 18.6 µM]

CCN(CC)CCNc1ccc(CNC=O)c2sc3ccc(OC)cc3c(=O)c12
active: Potency [9] 49 µM [inconclusive]
inactive: outcome [1] | outcome [2] | outcome [3] | Potency [4] | outcome [6] | Potency [7] | outcome [8]

CNCCCN1c2ccccc2CCc2ccccc21
inactive: fluorescence, % of fluorescein [1] -0.0036% [at 18.6 µM] | fluorescence, % of fluorescent control [2] 0.0048% [at 18.6 µM] | activity change [3] 0.0761% [at 18.6 µM] | fluorescence, % of fluorescent control [4] 0.0052% [at 18.6 µM] | fluorescence, % of fluorescent control [6] 0.0158% [at 18.6 µM] | fluorescence, % of fluorescein control [7] -0.0226% [at 18.6 µM] | fluorescence, % of fluorescent control [8] 0.0417% [at 18.6 µM]

CCCCCCCCCOS(=O)(=O)O
inactive: outcome [1] | outcome [2] | outcome [3] | Potency [4] | outcome [6] | Potency [7] | outcome [8]

COc1ccc(S(=O)(=O)N2C(=O)[C@@](c3ccccc3OC)(N3C[C@H](O)C[C@H]3C(=O)N(C)C)c3cc(Cl)ccc32)c(OC)c1
inactive: outcome [1] | outcome [2] | outcome [3] | Potency [4] | outcome [6] | Potency [7] | outcome [8] | Potency [9]

C=CCOc1ccccc1OCC(O)CNC(C)C (configuration not stated)
inactive: fluorescence, % of fluorescein [1] -0.0095% [at 18.6 µM] | fluorescence, % of fluorescent control [2] 0.179% [at 18.6 µM] | activity change [3] -0.0456% [at 18.6 µM] | fluorescence, % of fluorescent control [4] 0.179% [at 18.6 µM] | fluorescence, % of Rose Bengal [5] 0.264% [at 18.6 µM] | fluorescence, % of fluorescent control [6] -0.0059% [at 18.6 µM] | fluorescence, % of fluorescein control [7] 0.0052% [at 18.6 µM] | fluorescence, % of fluorescent control [8] -0.0332% [at 18.6 µM] | Potency [10]

C=C(C)C(=O)OCCO
inactive: outcome [1] | outcome [2] | outcome [3] | Potency [4] | Potency [5] | Potency [7] | outcome [8] | Potency [9]

COc1cc2nc(N3CCN(C(=O)C4COc5ccccc5O4)CC3)nc(N)c2cc1OC (configuration not stated)
inactive: outcome [1] | outcome [2] | outcome [3] | Potency [4] | Potency [5] | Potency [7] | outcome [8]

CCCCC1=NC2(CCCC2)C(=O)N1Cc1ccc(-c2ccccc2-c2nn[nH]n2)cc1
inactive: outcome [1] | outcome [2] | outcome [3] | Potency [4] | Potency [5] | Potency [7] | outcome [8]

COc1cc(Cl)c(OC)cc1N
inactive: outcome [1] | outcome [2] | outcome [3] | Potency [4] | outcome [6] | Potency [7] | outcome [8] | Potency [9] | Potency [10]

OC[C@H]1O[C@@H](OCCc2ccc(O)cc2)[C@H](O)[C@@H](O)[C@@H]1O
inactive: outcome [1] | outcome [2] | outcome [3] | Potency [4] | Potency [5] | Potency [7] | outcome [8] | Potency [9] | Potency [10]

CN(C)c1ccc(CCO)cc1
inactive: outcome [1] | outcome [2] | outcome [3] | Potency [4] | Potency [5] | Potency [7] | outcome [8]

COc1ccc(C(=O)N2CCN(CC(=O)N3CCOCC3)CC2)cc1
inactive: outcome [1] | outcome [2] | outcome [3] | Potency [4] | Potency [5] | Potency [7] | outcome [8]

Brc1c2ccccc2c(Br)c2ccccc12
active: Potency [9] 0.882 µM
inactive: fluorescence, % of fluorescein [1] 0.0022% [at 3.72 µM] | fluorescence, % of fluorescent control [2] 0.357% [at 3.72 µM] | activity change [3] -0.0415% [at 3.72 µM] | fluorescence, % of fluorescent control [4] 0.0422% [at 3.72 µM] | fluorescence, % of Rose Bengal [5] 0.241% [at 3.72 µM] | fluorescence, % of fluorescein control [7] 0.0474% [at 3.72 µM] | fluorescence, % of fluorescent control [8] 1.18% [at 3.72 µM]

O=C1OC(CN2CCOCC2)CN1/N=C/c1ccc([N+](=O)[O-])o1 (configuration not stated)
inactive: fluorescence, % of fluorescein [1] -0.416% [at 18.6 µM] | fluorescence, % of fluorescent control [2] -0.128% [at 18.6 µM] | activity change [3] -0.0395% [at 18.6 µM] | fluorescence, % of fluorescent control [4] 0.0972% [at 18.6 µM] | fluorescence, % of Rose Bengal [5] 0.113% [at 18.6 µM] | fluorescence, % of fluorescein control [7] -0.14% [at 18.6 µM] | fluorescence, % of fluorescent control [8] -0.0405% [at 18.6 µM] | Potency [9] | Potency [10]

C=CC(=O)OCCOCCOCCOCCOC(=O)C=C
inactive: outcome [1] | outcome [2] | outcome [3] | Potency [4] | Potency [5] | Potency [7] | outcome [8] | Potency [9]

CCCCCCCCCCCc1ccccc1
inactive: outcome [1] | outcome [2] | outcome [3] | Potency [4] | outcome [6] | Potency [7] | outcome [8] | Potency [9]

COc1ccnc(CS(=O)c2nc3ccc(OC(F)F)cc3[nH]2)c1OC (configuration not stated)
inactive: outcome [1] | outcome [2] | outcome [3] | Potency [4] | Potency [5] | Potency [7] | outcome [8] | Potency [9]

COCC(C)OC(C)=O (configuration not stated)
inactive: outcome [1] | outcome [2] | outcome [3] | Potency [4] | outcome [6] | Potency [7] | outcome [8] | Potency [9] | Potency [10]

C/C=C/C=C/CO
inactive: outcome [1] | outcome [2] | outcome [3] | Potency [4] | Potency [5] | outcome [6] | Potency [7] | outcome [8] | Potency [9] | Potency [10]

CCCCCCCN
inactive: outcome [1] | outcome [2] | outcome [3] | Potency [4] | outcome [6] | Potency [7] | outcome [8] | Potency [9] | Potency [10]

C[N+]1(C)CCC(OC(=O)C(O)(c2ccccc2)C2CCCC2)C1 (configuration not stated)
inactive: outcome [1] | outcome [2] | outcome [3] | Potency [4] | outcome [6] | Potency [7] | outcome [8] | Potency [9]

CC(=O)OC[C@H]1O[C@@H](n2ncc(=O)[nH]c2=O)[C@H](OC(C)=O)[C@@H]1OC(C)=O
inactive: outcome [1] | outcome [2] | outcome [3] | Potency [4] | outcome [6] | Potency [7] | outcome [8]

C#Cc1cccc(Nc2ncnc3cc(OCCOC)c(OCCOC)cc23)c1
inactive: outcome [1] | outcome [2] | outcome [3] | Potency [4] | Potency [5] | Potency [7] | outcome [8]
active: Potency [9] 26.8 µM [inconclusive]

CCCCOC(=O)CCCCCCCC(=O)OCCCC
inactive: outcome [1] | outcome [2] | outcome [3] | Potency [4] | outcome [6] | Potency [7] | outcome [8]

COc1cc(C(=O)OCCCN2CCCN(CCCOC(=O)c3cc(OC)c(OC)c(OC)c3)CC2)cc(OC)c1OC
inactive: outcome [1] | outcome [2] | outcome [3] | Potency [4] | Potency [5] | Potency [7] | outcome [8] | Potency [9] | Potency [10]

Cc1cc(C(=O)O)ccc1[N+](=O)[O-]
inactive: outcome [1] | outcome [2] | outcome [3] | Potency [4] | Potency [5] | Potency [7] | outcome [8] | Potency [9]

CCOC(=O)C(F)(F)F
inactive: outcome [1] | outcome [2] | outcome [3] | Potency [4] | Potency [5] | Potency [7] | outcome [8] | Potency [9] | Potency [10]

CC1=CCCC(C)(C)C12CCC(C)O2 (configuration not stated)
inactive: outcome [1] | outcome [2] | outcome [3] | Potency [4] | Potency [5] | Potency [7] | outcome [8]

C=C1[C@H]2CC[C@@H]3[C@H]2C(C)(C)CCC[C@]13C
inactive: outcome [1] | outcome [2] | outcome [3] | Potency [4] | outcome [6] | Potency [7] | outcome [8] | Potency [9] | Potency [10]

Nc1ccc(S(=O)(=O)Nc2ccccc2)cc1
inactive: outcome [1] | outcome [2] | outcome [3] | Potency [4] | Potency [5] | outcome [6] | Potency [7] | outcome [8] | Potency [9] | Potency [10]

CC(C)C[C@H]1C(=O)N2CCC[C@H]2[C@]2(O)O[C@](NC(=O)[C@@H]3C=C4c5cccc6[nH]c(Br)c(c56)C[C@H]4N(C)C3)(C(C)C)C(=O)N12
inactive: outcome [1] | outcome [2] | outcome [3] | Potency [5] | outcome [6] | Potency [7] | outcome [8] | Potency [9]

CCOC(=O)COC(=O)c1cc(Oc2ccc(C(F)(F)F)cc2Cl)ccc1[N+](=O)[O-]
inactive: outcome [1] | outcome [2] | outcome [3] | Potency [5] | outcome [6] | Potency [7] | outcome [8]

OCc1cc(C(O)CNCCCCCCOCCCCc2ccccc2)ccc1O (configuration not stated)
inactive: outcome [1] | outcome [2] | outcome [3] | Potency [5] | outcome [6] | Potency [7] | outcome [8] | Potency [9] | Potency [10]

C=CC1CC2C=CC1C2 (configuration not stated)
inactive: outcome [1] | outcome [2] | outcome [3] | outcome [6] | Potency [7] | outcome [8] | Potency [9] | Potency [10]

CCC(C)c1cc(C(C)(C)C)c(O)c(C(C)(C)C)c1 (configuration not stated)
inactive: outcome [1] | outcome [2] | outcome [3] | Potency [5] | outcome [6] | Potency [7] | outcome [8] | Potency [9] | Potency [10]
